Test results: PubChem BioAssay (Tox21)
Unmarked numbers belong to inactive results. Inconclusive results are not listed. Where a call stands in place of a potency, no number is given. Activity calls are given as the source filed them. Calls follow the shape of the full dose curve.

Target: Estrogen receptor (Homo sapiens) (UniProt P03372)
Experiment: qHTS assay to identify small molecule agonists of the estrogen receptor alpha (ER-alpha) signaling pathway in the presence of an antagonist (AID 1259383); also: top concentration of the series differs between compounds; nearly all actives have a fitted effect of over 15% in size
Conditions: VM7Luc4E2 cells, ERE-luciferase, +ICI-182,780, 22 h; series mostly up to 92.4 µM
Outline: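 Cells are hormone-deprived for 5 days (charcoal-stripped FBS, no phenol red), plated for 24hr, spiked with 10.0nM ICI-182,780, then dosed at 15 concentrations. After 22hr at 37C, ONE-Glo luminescence reports ERE-luciferase activity.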

Estrogen receptor (Homo sapiens), sequence (P03372 whole entry, looked up): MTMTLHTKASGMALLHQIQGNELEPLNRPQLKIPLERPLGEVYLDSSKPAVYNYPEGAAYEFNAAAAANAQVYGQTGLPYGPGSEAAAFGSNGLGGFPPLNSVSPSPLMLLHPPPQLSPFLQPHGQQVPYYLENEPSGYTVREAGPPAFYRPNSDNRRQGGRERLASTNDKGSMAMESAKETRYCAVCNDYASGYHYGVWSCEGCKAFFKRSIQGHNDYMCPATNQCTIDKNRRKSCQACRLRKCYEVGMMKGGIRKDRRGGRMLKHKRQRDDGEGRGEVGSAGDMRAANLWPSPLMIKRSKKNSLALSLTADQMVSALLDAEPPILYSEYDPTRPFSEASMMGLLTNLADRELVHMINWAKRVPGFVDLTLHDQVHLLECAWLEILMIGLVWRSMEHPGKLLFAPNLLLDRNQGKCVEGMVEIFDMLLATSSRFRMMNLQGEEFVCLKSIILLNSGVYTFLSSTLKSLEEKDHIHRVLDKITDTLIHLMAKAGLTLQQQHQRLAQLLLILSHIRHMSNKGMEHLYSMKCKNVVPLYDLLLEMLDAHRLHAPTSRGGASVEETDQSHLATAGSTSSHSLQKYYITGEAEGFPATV

| Compound | Potency | activation |
| --- | --- | --- |
| C=C(C#N)CCC#N | inactive | – |
| CC(=O)C(C)(C)C | inactive | – |
| CC(=O)CCC(C)=O | inactive | – |
| ClCC(Br)CBr (stereo unspecified) | inactive | – |
| CCCCCCC#N | inactive | – |
| C=CCC1([C@H](C)CCC)C(=O)NC(=O)NC1=O | inactive | – |
| CC1(C)[C@H](C=C(Cl)Cl)[C@@H]1C(=O)O[C@@H](C#N)c1cccc(Oc2ccccc2)c1 | inactive | – |
| CCBr | inactive | – |
| Cc1ccc(N)cc1C | inactive | – |
| N#C/C(N)=C(/N)C#N | inactive | – |
| CCCN(CC1CC1)c1c([N+](=O)[O-])cc(C(F)(F)F)cc1[N+](=O)[O-] | inactive | – |
| CCC(Cl)CCl (stereo unspecified) | inactive | – |
| CO/C=C(/C(=O)OC)c1ccccc1COc1cccc(C(F)(F)F)n1 | inactive | – |
| COC(N)=O | inactive | – |
| c1ccoc1 | inactive | – |
| Clc1cccc(SC2CCNCC2)n1 | inactive | – |
| O=[N+]([O-])C(Br)(CO)CO | inactive | – |
| O=C(O)COc1ccc(Cl)cc1 | inactive | – |
| CO[C@@H]1[C@H](OC(=O)NC(=O)CCl)CC[C@]2(CO2)[C@H]1[C@@]1(C)O[C@@H]1CC=C(C)C | – | -0.438% [at 19 µM] |

Test system: not listed separately
Experiment: qHTS assay to identify small molecule agonists or antagonists of the thyroid stimulating hormone receptor (TSHR) signaling pathway - wild type cell line counter screen (AID 1259384)
Conditions: HEK293 wild type, cAMP HTRF counter-screen, stronger effect = higher value; series mostly up to 92.4 µM
Outline: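 Wild-type Hek293 cells, 800/well, 18 h at 37C, then compound with Ro20-1724 for 30 min RT. cAMP by HTRF (cAMP-d2/anti-cAMP cryptate), 1 h RT, fluorescence read. 15 concentrations, triplicates.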

| Compound | outcome |
| --- | --- |
| CCCCN=C=O | inactive |
| C=C(C#N)CCC#N | inactive |
| CC(C)N(CCC(C(N)=O)(c1ccccc1)c1ccccn1)C(C)C (stereo unspecified) | inactive |
| CC(=O)C(C)(C)C | inactive |
| O=Cc1ccc2c(c1)OCO2 | inactive |
| CC(=O)CCC(C)=O | inactive |
| O=C1c2ccccc2C(=O)C1C(=O)C(c1ccccc1)c1ccccc1 | inactive |
| ClCC(Br)CBr (stereo unspecified) | inactive |
| CCC(Br)(CC)C(=O)NC(N)=O | inactive |
| C=CC(=O)OC(C)(C)C | inactive |
| Nc1nc(N)nc(N)n1 | inactive |
| CCOP(=O)(OCC)Oc1ccc([N+](=O)[O-])cc1 | inactive |
| CCCCCCC#N | inactive |
| C=CCC1([C@H](C)CCC)C(=O)NC(=O)NC1=O | inactive |
| CC1(C)[C@H](C=C(Cl)Cl)[C@@H]1C(=O)O[C@@H](C#N)c1cccc(Oc2ccccc2)c1 | inactive |
| CCBr | inactive |

| Compound | outcome |
| --- | --- |
| Cc1ccc(N)cc1C | inactive |
| N#C/C(N)=C(/N)C#N | inactive |
| CCOP(O)OCC | inactive |
| CCOC(=O)CBr | inactive |
| CCCN(CC1CC1)c1c([N+](=O)[O-])cc(C(F)(F)F)cc1[N+](=O)[O-] | inactive |
| CC(C)(CCl)C(=O)Cl | inactive |
| CN1C(=O)NC(=O)C(C)(C2=CCCCC2)C1=O (stereo unspecified) | inactive |
| CCC(Cl)CCl (stereo unspecified) | inactive |
| CO/C=C(/C(=O)OC)c1ccccc1COc1cccc(C(F)(F)F)n1 | inactive |
| CC/C(=N\OC/C=C/Cl)C1=C(O)CC(C2CCOCC2)CC1=O (stereo unspecified) | inactive |
| c1ccoc1 | inactive |
| O=C(O)CC(Cl)C(=O)O (stereo unspecified) | inactive |
| C=CC(=O)OC | inactive |
| Clc1cccc(SC2CCNCC2)n1 | inactive |
| O=[N+]([O-])C(Br)(CO)CO | inactive |
| O=C(O)COc1ccc(Cl)cc1 | inactive |
